In the library only some 4.3% were active in any assay of this set; here they are far more common.
UBC13 polyUb: UBC13 polyubiquitin chain formation inhibitors, primary screen, biochemical, TR-FRET, uHTS; Ubiquitin-conjugating enzyme E2 N (Homo sapiens), P61088; inhibition, % at 20 µM; 0.47% of 330,000 active; in the data active = inhibition above about 45%, passing the limit was not always enough
Target sequence (P61088 whole entry, looked up): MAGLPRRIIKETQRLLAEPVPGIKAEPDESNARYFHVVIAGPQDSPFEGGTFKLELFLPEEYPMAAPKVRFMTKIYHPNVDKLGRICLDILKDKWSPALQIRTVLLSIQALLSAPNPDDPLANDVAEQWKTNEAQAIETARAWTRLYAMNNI
GRIN3A LBD mod: binders of NR3A ligand-binding domain, primary screen, biophysical, differential scanning fluorimetry, uHTS; 2.5% of 340,000 active; Tm shift relative to glycine control, % at 25 µM; NR3A LBD differential scanning fluorimetry, Tm shift; 0% = protein alone, 100% = glycine-bound protein; Glutamate receptor ionotropic, NMDA 3A (GRIN3A) ligand-binding domain; AID 1259313, 2017;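 active = melting temperature shift of at least 10% of the positive control shift, at one fixed dose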
dFosB activator: activators of delta FosB homodimer, primary screen, biochemical, fluorescence polarization, TAMRA-CDK5 oligo, single point. Protein FosB (Mus musculus), P13346. purified delta FosB; percent of positive-control signal above neutral wells. activation, % at 25 µM. 0.99% of 340,000 active. AID 493131, 2011;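 active = mean activation above about 17%, with every replicate also reaching it, limit read from the data, passing the limit was not always enough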
CR mimetic SO: reduction of superoxide in aged yeast, primary screen, HTS. S. cerevisiae aged cells, superoxide DHE fluorescence; stronger effect = lower value. superoxide response (% of plate mean), % at 10 µM. 0.18% of 330,000 active;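 active = superoxide response under a set limit, about three screen SD below normal, cut at about 65% in these data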;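 also: yeast aged for seven days with compound at 30 °C before DHE staining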
NALP1 inh: NALP1 inflammasome inhibitors in reconstituted yeast, colorimetric, S. cerevisiae, triplicate retest; 0.61% of 280,000 active; AID 2071, 2009; S. cerevisiae NALP1/ASC/caspase-1 growth, X-gal OD620, 72 h; inhibition, % at 10 µM; in the data active = inhibition mostly above about 24%, no sharp cut-off; inactive = mostly below about 32%
Of the large screens only hits and unclear results are named; the others gave an inactive call.

CCN1C(=O)C(CC(=O)Nc2ccc(F)cc2)N(CCc2ccc(OC)cc2)C1=S (stereo unspecified)	none
O=C(CCc1ccccc1)Nc1ccc(S(=O)(=O)NC2=NCCCCC2)cc1	none (no result: NALP1 inh)
COc1ccc(NC(=O)CN(C)C(=O)/C=C/c2cn(-c3ccccc3)nc2-c2ccc(F)cc2)cc1	GRIN3A LBD mod 10 (no result: NALP1 inh)
Cc1c(Cl)cccc1NC(=O)CSC(C)c1nc2ccccc2c(=O)[nH]1 (stereo unspecified)	dFosB activator 41
COc1cc2c(cc1NC(=O)c1cccnc1)oc1ccccc12	GRIN3A LBD mod 20.4
CC(=O)Nc1ccc(NS(C)(=O)=O)cc1	none
CC1CCN(Cc2nnnn2CCCC(=O)NC(c2ccccn2)C(F)(F)F)CC1 (stereo unspecified)	GRIN3A LBD mod 11.7
C=CS(=O)(=O)c1ccc(Oc2ccc(S(=O)(=O)C=C)cc2)cc1	NALP1 inh 75
COc1ccc(C(=O)NNC(=O)c2ccccn2)cc1	none
COc1ccccc1C(=O)CSc1n[nH]c(N)n1	none
Cn1c(=O)[nH]c(=O)c2c1nc1n2CC(COc2ccc3ccccc3c2)O1 (stereo unspecified)	dFosB activator inconclusive (no result: NALP1 inh)
O=C(N/N=C/c1ccc(OC(=O)c2ccccc2Cl)cc1)c1cc(O)cc(O)c1	GRIN3A LBD mod 12.6
OCC1(CCc2ccccc2)CCN(Cc2cc(F)ccc2-n2cccn2)CC1	none
O=c1ccn([C@@H]2O[C@H](CNCc3ccc(-c4cc(C(F)(F)F)ccc4Cl)o3)[C@@H](O)[C@H]2O)c(=O)[nH]1	GRIN3A LBD mod 16.8 (no result: UBC13 polyUb, CR mimetic SO, NALP1 inh)
CN(C)CCCNS(=O)(=O)c1ccc(NC2CCCCCC2)c([N+](=O)[O-])c1	none
CCCCn1c(N)c(N(CCOC)C(=O)c2ccc3c(c2)C(=O)N(c2cc(C)ccc2C)C3=O)c(=O)[nH]c1=O	none
Oc1[nH]c(=S)sc1/C=C1\C(c2ccccc2)=Nc2ccccc21	GRIN3A LBD mod 16 (no result: UBC13 polyUb)
O=C(N/N=C/c1ccc(OC(=O)c2ccccc2)c([N+](=O)[O-])c1)c1ccc(O)cc1	GRIN3A LBD mod 26
O=C(O)C1CCC1C(=O)Nc1nc(-c2ccc(Cl)s2)cs1 (stereo unspecified)	none
CCCCn1c(N)c(N(CC)C(=O)c2cccs2)c(=O)[nH]c1=O	none (no result: NALP1 inh)
CCN1CCN(CCCNC(=O)c2cc3c(s2)-c2ccccc2OC3)CC1	none
COc1ccc(C(=O)Nc2ccc(Nc3ccccc3)cc2)cc1Br	GRIN3A LBD mod 24 (no result: NALP1 inh)
N#CC1=C(N)Oc2c(O)cc3ccccc3c2C1c1ccsc1 (stereo unspecified)	GRIN3A LBD mod 12 (no result: NALP1 inh)
CCOc1ccc(S(=O)(=O)Nc2cccc(OC)c2)cc1	GRIN3A LBD mod 11
CC(=O)c1cccc(Nc2nc(-c3ccccc3)nc3ccccc23)c1	GRIN3A LBD mod 23
C[C@H](CO)N1C[C@H](C)[C@@H](CN(C)Cc2ccc(Cl)c(Cl)c2)Oc2c(NS(=O)(=O)c3cn(C)cn3)cccc2C1=O	none (no result: NALP1 inh)
O=C(Nc1nc(-c2ccc(Cl)s2)cs1)c1ccccc1	GRIN3A LBD mod 15
CCN1C[C@@H]2[C@@H]3C(=O)N(C)C(=O)[C@@H]3[C@](Cc3ccccc3)(C(=O)OC)N2C1=NC1CCCCC1	none (no result: UBC13 polyUb, NALP1 inh)
CN(C)CCCN(C(=O)c1ccc(S(=O)(=O)N2CCCCCC2)cc1)c1nc2c(F)cccc2s1	none
CC(C)c1nc(SCC(=O)Nc2ccc([N+](=O)[O-])cc2Br)n[nH]1	GRIN3A LBD mod 11
Cn1cncc1C#Cc1ccc2cc(CCO)oc(=O)c2c1	none (no result: NALP1 inh)
CC(NC(=O)c1ccccc1F)c1nnc(SCC(=O)NC2=NCCS2)n1C (stereo unspecified)	none
COCCCN(Cc1ccco1)C(=O)Cn1ncc2c(=O)oc3ccc(C)cc3c21	none (no result: NALP1 inh)
CC(C)CCN1C(=O)c2cccc3c(N)ccc(c23)C1=O	GRIN3A LBD mod 14 (no result: NALP1 inh)
COc1ccccc1NS(=O)(=O)c1cc([N+](=O)[O-])ccc1N/N=C/c1c(C)[nH]c2ccccc12	GRIN3A LBD mod 29
Cc1ccc2nc(SCC(=O)N3c4ccccc4CC3C)c(C)cc2c1 (stereo unspecified)	none
O=C(N/N=C/C1=C(N2CCOCC2)C(=C\c2ccccc2)/CC1)Nc1ccccc1	none
Cc1ccc(CCNC(=O)C2CCC(CNc3c(N4CCCC4)c(=O)c3=O)CC2)cc1 (stereo unspecified)	GRIN3A LBD mod 16.8
C1CCCCCC2(CCCCC1)OCC(CN1CCOCC1)O2 (stereo unspecified)	NALP1 inh 54
CCNC(=S)Nc1cccc(S(=O)(=O)Nc2ccccc2OC)c1	none
CNC(=O)c1ccccc1NC(=O)c1cccc(S(=O)(=O)N2CCCCC2)c1	none
N#CCC(=O)Nc1ccc(C(=O)OCc2ccccc2Oc2ccccc2)cc1	GRIN3A LBD mod 16.7
CN(C)Cc1nc2ccccc2c(=O)n1Cc1nc(-c2cccc([N+](=O)[O-])c2)cs1	none
COc1ccc(Cl)cc1NC(=O)c1nnn(CC(=O)Nc2ccc(C)c(C)c2)c1N	GRIN3A LBD mod 14.5, dFosB activator 125.0

High-throughput results from PubChem.
